Tb PGK inh – qHTS Assay to Find Inhibitors of Phosphoglycerate Kinase | 380,000 compounds, 0.043% hits | PGK/GAPDH coupled, Kinase-Glo luminescence, 60 min | Potency, µM (titrated, usually from 57.5 µM), actives largely listed as inhibitors | Phosphoglycerate kinase, glycosomal (Trypanosoma brucei brucei), P07378; also: nearly all actives have a fitted effect of over 60% in size
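Recombinant glycosomal PGK reaction used 1,3-bisphosphoglycerate generated in-well by GAPDH (100nM final) in 100mM TEA pH 7.6, 5mM MgCl2, 0.01% Tween-20. After 60 minutes at room temperature, ATP was read by Kinase-Glo Plus luminescence end-point.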
PI4K2A block – qHTS for small molecular inhibitors of PI4K2A; Phosphatidylinositol 4-kinase type 2-alpha (Homo sapiens), Q9BTU6; activity change, negative = inhibition, % at 76.9 µM; purified PI4K2A, ADP-Glo luminescence, 1 h; active compounds read low; AID 1346378, 2018; 420,000 compounds, 0.13% hits; in the data active = activity change below about -50%; inconclusive = mostly about -30% to -49%
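ADP-Glo luminescence measured ADP generated by PI4K2A enzyme (4 ug/mL before mixing) with 1.2 mM PI substrate (pre-mix) and 300 microM ATP (pre-mix). Tris pH7.5 buffer with MgCl2, Triton X-100; 1 h reaction at ambient temperature.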
USP1-UAF1 inh – Inhibitors of USP1/UAF1: Primary Screen | Ubiquitin carboxyl-terminal hydrolase 1 (Homo sapiens), O94782 | recombinant USP1/UAF1, Ub-Rhodamine cleavage fluorescence | Potency, µM (top dose mostly 57.1 µM), actives largely listed as inhibitors | 390,000 compounds, 0.23% hits; also: nearly all actives have a fitted effect of over 60% in size
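In this screen, compounds sit with the deubiquitinase complex (1nM) for 15 min at room temperature before Ub-Rho is added at 150nM final. Fluorescence rise is then followed for 6 reads every 60 seconds.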
GLS inh – qHTS for Inhibitors of Glutaminase (GLS); GLS enzymatic activity, qHTS titration; Potency, µM (top dose mostly 45.5 µM), hits mostly inhibitors; 410,000 compounds, 0.21% hits; AID 624170, 2012
Target sequence (O94925 whole entry, looked up): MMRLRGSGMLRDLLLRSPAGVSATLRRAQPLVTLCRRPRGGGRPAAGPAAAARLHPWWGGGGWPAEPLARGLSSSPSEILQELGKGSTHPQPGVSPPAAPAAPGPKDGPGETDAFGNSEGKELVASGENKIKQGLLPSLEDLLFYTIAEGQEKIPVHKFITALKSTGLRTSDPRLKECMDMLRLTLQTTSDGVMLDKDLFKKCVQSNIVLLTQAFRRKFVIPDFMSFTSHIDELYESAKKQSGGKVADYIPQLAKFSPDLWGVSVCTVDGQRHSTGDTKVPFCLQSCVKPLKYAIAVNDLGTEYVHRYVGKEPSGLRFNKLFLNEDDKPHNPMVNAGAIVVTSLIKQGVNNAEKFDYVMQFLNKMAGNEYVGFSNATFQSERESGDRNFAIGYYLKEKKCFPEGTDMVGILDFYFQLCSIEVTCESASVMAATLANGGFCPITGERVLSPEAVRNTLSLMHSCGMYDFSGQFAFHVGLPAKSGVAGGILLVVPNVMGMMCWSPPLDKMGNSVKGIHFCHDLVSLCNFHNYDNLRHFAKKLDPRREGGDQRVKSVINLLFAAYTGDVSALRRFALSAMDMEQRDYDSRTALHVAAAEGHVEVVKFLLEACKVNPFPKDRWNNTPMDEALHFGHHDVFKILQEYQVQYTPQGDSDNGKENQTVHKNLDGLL
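hKGA; 45 mM KH2PO4 pH 8.2 + 0.02% Tween-20; cpd via pin tool; 1 mM Gln soln; GluOx/HRP/Amplex Red; RT 30 min; fluor. t0 & final.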
Of the large screens only hits and unclear results are named; the others gave an inactive call. Rows were chosen to be rich in hits. Some 0.53% of all compounds tested hit in one or more screens of this group. Unless noted, calls follow the shape of the dose curve; as a rule, active = well fitted curve in the direction sought with a large enough effect; inconclusive = small, poorly fitted or top-dose-only effect, or another doubt; inactive = no such curve, though single readings can be large; an effect the other way counts as inactive or inconclusive.

CC1(C)Cc2c(sc(NC(=O)COc3cccc4ccccc34)c2C#N)C(C)(C)N1	USP1-UAF1 inh 18µM, GLS inh inconclusive
CN1CCc2c(sc3c2C(=O)NC(c2ccc(C(C)(C)C)cc2)N3)C1 (stereo unspecified)	USP1-UAF1 inh inconclusive, GLS inh 15.8µM
CC(C)c1ccc(C2NC(=O)c3c(sc4c3CCN(C)C4)N2)cc1 (stereo unspecified)	USP1-UAF1 inh inconclusive, GLS inh 15.8µM
O=C1/C(=C\c2cccs2)Sc2ccc3ccccc3c21	USP1-UAF1 inh 31.6µM
O=C1C(=O)N(Cc2ccccc2)C(=O)N1CCN1C(=O)c2ccccc2C1=O	none
O=c1[nH]c2ccccc2nc1/C=C(\O)c1cccs1	USP1-UAF1 inh 15.8µM
NCCCNCCCCNC(=O)C(O)NC(=O)CCCCCCN=C(N)N (stereo unspecified)	none (no result: Tb PGK inh, PI4K2A block, USP1-UAF1 inh)
Clc1cc(Cl)c(OCC#CI)cc1Cl	none (no result: Tb PGK inh, PI4K2A block, USP1-UAF1 inh)
Oc1ccc(-c2csc(-c3cccnc3)n2)cc1O	GLS inh 3.55µM
Oc1ccc(-c2csc(-c3ccccc3)n2)cc1O	GLS inh inconclusive (no result: Tb PGK inh)
C1=C(c2ccc(-c3ccccc3)cc2)Nc2ncnn2C1c1ccco1 (stereo unspecified)	USP1-UAF1 inh 14µM
CC(=O)N1N=C(c2ccccc2)OC1c1ccc([N+](=O)[O-])s1 (stereo unspecified)	USP1-UAF1 inh 25µM
CC(C)CS(=O)(=O)c1oc(-c2ccc(F)cc2)nc1S(=O)(=O)c1ccccc1	none
Cc1[nH]cnc1-c1ccc(Cl)cc1	none (no result: Tb PGK inh, USP1-UAF1 inh, GLS inh)
CCNC(=O)[C@@H]1CCCN1C(=O)[C@H](CCCN=C(N)N)NC(=O)[C@H](CC(C)C)NC(=O)CNC(=O)[C@H](Cc1ccc(O)cc1)NC(=O)[C@H](CO)NC(=O)[C@H](Cc1c[nH]c2ccccc12)NC(=O)[C@H](Cc1cnc[nH]1)NC(=O)[C@@H]1CCC(=O)N1	none (no result: Tb PGK inh, USP1-UAF1 inh, GLS inh)
O=c1c(CO)cc(CO)cc(CO)c1O	none
CCCCNc1cc(N2CCN(C3CCCCC3)CC2)c2noc3c2c1C(=O)c1ccccc1-3	USP1-UAF1 inh inconclusive
CCOc1cc(CNc2ccc(N3CCOCC3)cc2)cc(Br)c1OCC	GLS inh 13µM
O=C(Nc1cccc(-c2nc3ccccc3s2)c1)c1ccc2c(c1)OCO2	none
COc1cc(NCc2ccccc2)c2ncn(C(C)C)c2c1	USP1-UAF1 inh inconclusive
Cn1cc(C(=O)[C@@H]2CCc3nc[nH]c3C2)c2ccccc21	none (no result: Tb PGK inh, USP1-UAF1 inh, GLS inh)
CN(C1=C(NC(=O)c2ccccc2)C(=O)c2ccccc2C1=O)C1CCS(=O)(=O)C1 (stereo unspecified)	USP1-UAF1 inh 10µM
COc1ccc(N2Cc3cccc(C(=O)O)c3C2=O)cc1	Tb PGK inh inconclusive, GLS inh 15.8µM
COc1cc2cc(Oc3ccc4ccc(=O)oc4c3)c(=O)oc2cc1O[C@@H]1O[C@H](CO)[C@@H](O)[C@H](O)[C@H]1O	USP1-UAF1 inh inconclusive, GLS inh 18µM
Cc1sccc1Br	none (no result: Tb PGK inh, USP1-UAF1 inh, GLS inh)
CC(=O)O[C@]1(C(=O)CO)[C@@H](C)C[C@H]2[C@@H]3CCC4=CC(=O)C=C[C@]4(C)[C@@]3(F)[C@@H](O)C[C@]21C	none (no result: Tb PGK inh, PI4K2A block, USP1-UAF1 inh)
CCCCn1c(NS(=O)(=O)c2ccccc2)c(S(=O)(=O)c2ccc(C)cc2)c2nc3ccccc3nc21	USP1-UAF1 inh 28µM
COc1ccc(NC(=O)c2csc3c2CCCC3)cc1	PI4K2A block -61
COc1cc(OC)c(OC)cc1/C=C1\Oc2cc(OCC(=O)N3Cc4ccccc4C[C@H]3C(=O)O)ccc2C1=O	USP1-UAF1 inh 14.1µM, GLS inh inconclusive
CC(=O)NC1C(=O)N(CCN2CCOCC2)c2ccc(C)cc21 (stereo unspecified)	Tb PGK inh 20µM, GLS inh inconclusive
O=C(NC(Cc1ccccc1)C(=O)O)/C(=C/c1ccccc1)NC(=O)c1ccco1 (stereo unspecified)	GLS inh inconclusive
COc1ccc2c(c1)sc1nc(-c3ccccc3)cn12	Tb PGK inh inconclusive, PI4K2A block -60
COc1ccc(-n2c(SCC(=O)Nc3cc(C)c(NC(=O)c4ccccc4)cc3OC)nnc2-c2ccco2)cc1	none (no result: Tb PGK inh, USP1-UAF1 inh, GLS inh)
CCC(C)(C)OC(=O)N[C@@H](Cc1c[nH]c2ccccc12)C(=O)N[C@@H](CCSC)C(=O)N[C@@H](CC(=O)O)C(=O)N[C@@H](Cc1ccccc1)C(N)=O	none (no result: Tb PGK inh, PI4K2A block, USP1-UAF1 inh)
Cc1ccccc1-c1cc2c(nn1)-c1ccccc1C2=O	PI4K2A block inconclusive, USP1-UAF1 inh 32µM
CC(=O)Oc1cc(C(=O)OCC(=O)N2CCc3ccccc3C2)cc(OC(C)=O)c1OC(C)=O	Tb PGK inh inconclusive, GLS inh 6.31µM
O=C(N/N=C/c1c(O)ccc2ccccc12)c1cccnc1	none
Cc1onc(-c2c(Cl)cccc2Cl)c1C(=O)Cl	none (no result: Tb PGK inh, USP1-UAF1 inh, GLS inh)
CCO[C@H](Cc1ccc(OCCc2ccc(OS(C)(=O)=O)cc2)cc1)C(=O)O	none (no result: Tb PGK inh, USP1-UAF1 inh, GLS inh)
OCC1OC([S-])[C@H](O)C(O)C1O.[Au+] (stereo partly specified)	GLS inh 11µM (no result: Tb PGK inh, PI4K2A block, USP1-UAF1 inh)
CCCOC(C(=O)OC1CCN(C)CC1)(c1ccccc1)c1ccccc1	none (no result: Tb PGK inh, USP1-UAF1 inh)
Cc1cc2nc3c(=O)n(CCc4ccccc4)c(=O)[nH]c3nc2cc1N	USP1-UAF1 inh 17.8µM
CC(=O)Nc1ccc2sn(-c3ccccc3)c(=O)c2c1	GLS inh 6.3µM
CN(CC(=O)Nc1c(Cl)cccc1Cl)C(=O)c1ccccc1SCC(=O)N1CCCC1	GLS inh 15.8µM
COc1cc(-c2nnc(SCC(=O)NC(C)C)o2)cc(OC)c1OC	GLS inh inconclusive
CC(=O)c1cccc(-c2ccc3c(=O)[nH]c(Nc4ccccc4)cc3c2)c1	PI4K2A block inconclusive, USP1-UAF1 inh 3.2µM
OCC[n+]1ccc(/C=C/c2c[nH]c3ccccc23)cc1	USP1-UAF1 inh 28µM
O=C1C(Nc2ccc(O)cc2)=C/C(=N/S(=O)(=O)c2cccs2)c2ccccc21	Tb PGK inh inconclusive, PI4K2A block inconclusive, USP1-UAF1 inh 4.47µM
CC1CCN(S(=O)(=O)c2ccc(NC(=O)[C@@H]3CCCC[C@@H]3C(=O)O)cc2)CC1	none
CC(C)(C)c1nnc(NS(=O)(=O)c2ccc(N)cc2)s1	none (no result: Tb PGK inh, USP1-UAF1 inh, GLS inh)
Cc1ccccc1C(=O)N1CC/C(=N\OS(=O)(=O)O)c2ccc(Cl)cc21	none (no result: Tb PGK inh, USP1-UAF1 inh, GLS inh)
CC(=O)O[C@H]1C[C@@H]2CC[C@@H]3[C@H](CC[C@]4(C)[C@H](OC(C)=O)[C@@H](N5CC[N+](C)(C)CC5)C[C@@H]34)[C@@]2(C)C[C@@H]1N1CC[N+](C)(C)CC1	none (no result: Tb PGK inh, PI4K2A block, USP1-UAF1 inh)
CN1CCN(c2cc(N3CCN(C(=O)c4ccco4)CC3)c3c4c(onc24)-c2ccccc2C3=O)CC1	USP1-UAF1 inh inconclusive
CCCCn1c(NC(=O)c2ccco2)c(S(=O)(=O)c2ccc(C)cc2)c2nc3ccccc3nc21	USP1-UAF1 inh inconclusive
